Legend:
Experiment in all cases: PBM binding z-score (relative to random genomic background probes); higher = stronger binding; sequences stand for … in GC…GCGATTGACAGCGTAGAATGAAGG
[1] = test system: FXR:RXRa (NR concentration 270 nM, RXRa partner concentration 90 nM)
Summary of the method: (§1)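 Probes were double-stranded and carried 34-nt variable regions with direct-repeat seeds, single-nucleotide variants, half-site ablations and random human genomic background sequences, printed on custom Agilent 4×180K protein-binding microarrays. Arrays were incubated 1 h with ligand-free nuclear receptor dimers in PBS pH 7.4, 2% milk, 0.02% Triton X-100, 1 mM DTT, 0.2 mg/mL BSA and 0.4 mg/ml salmon testes DNA. Antibodies against each partner (one per run) detected binding, and scanned fluorescence was regression-normalized. Binding z-scores use the random background probes as reference.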

[2] = test system: LXRa:RXRa (NR concentration 270 nM, RXRa partner concentration 90 nM)
Summary of the method: as §1

[3] = test system: LXRa homodimer (NR concentration 270 nM)
Summary of the method: as §1

[4] = test system: LXRb:RXRa (NR concentration 270 nM, RXRa partner concentration 90 nM)
Summary of the method: as §1

[5] = test system: LXRb homodimer (NR concentration 270 nM)
Summary of the method: as §1

[6] = test system: PPARa:RXRa (NR concentration 270 nM, RXRa partner concentration 90 nM)
Summary of the method: as §1

[7] = test system: PPARg:RXRa (NR concentration 180 nM, RXRa partner concentration 90 nM)
Summary of the method: as §1

[8] = test system: PPARg:RXRa 270nM:90nM, anti-RXR (NR concentration 270 nM, RXRa partner concentration 90 nM)
Summary of the method: as §1

[9] = test system: PPARg:RXRa 30nM:10nM, anti-RXR (NR concentration 30 nM, RXRa partner concentration 10 nM)
Summary of the method: as §1

[10] = test system: PPARg:RXRa 90nM:30nM, anti-RXR (NR concentration 90 nM, RXRa partner concentration 30 nM)
Summary of the method: as §1

[11] = test system: PPARg:RXRa DBDmut IVT, anti-RXR (DBD mutation: RXRa K156A/R161A, NR concentration 270 nM, RXRa partner concentration 90 nM)
Summary of the method: as §1

[12] = test system: PPARg:RXRa IVT, anti-PPARg (NR concentration 270 nM, RXRa partner concentration 90 nM)
Summary of the method: as §1

[13] = test system: PPARg DBDmut:RXRa IVT, anti-PPARg (DBD mutation: PPARg1 K132A/R137A, NR concentration 270 nM, RXRa partner concentration 90 nM)
Summary of the method: as §1

[14] = test system: PPARg DBDmut IVT, anti-PPARg (DBD mutation: PPARg1 K132A/R137A, NR concentration 270 nM)
Summary of the method: as §1

[15] = test system: PPARg homodimer (NR concentration 180 nM)
Summary of the method: as §1

[16] = test system: PXR:RXRa (NR concentration 270 nM, RXRa partner concentration 90 nM)
Summary of the method: as §1

[17] = test system: PXR homodimer (NR concentration 270 nM)
Summary of the method: as §1

[18] = test system: RARa:RXR (NR concentration 270 nM, RXRa partner concentration 90 nM)
Summary of the method: as §1

[19] = test system: RARa homodimer (NR concentration 270 nM)
Summary of the method: as §1

[20] = test system: RARb:RXRa (NR concentration 270 nM, RXRa partner concentration 90 nM)
Summary of the method: as §1

Sequence	PBM binding z-score [1]	PBM binding z-score [2]	PBM binding z-score [3]	PBM binding z-score [4]	PBM binding z-score [5]	PBM binding z-score [6]	PBM binding z-score [7]	PBM binding z-score [8]	PBM binding z-score [9]	PBM binding z-score [10]	PBM binding z-score [11]	PBM binding z-score [12]	PBM binding z-score [13]	PBM binding z-score [14]	PBM binding z-score [15]	PBM binding z-score [16]	PBM binding z-score [17]	PBM binding z-score [18]	PBM binding z-score [19]	PBM binding z-score [20]
AGAATGAGCTTATACGTAGATCAGGGAAGAAAGT	-0.818	-0.491	-0.371	-0.861	-0.689	-0.706	0.415	-0.614	-0.0699	-0.597	-1.19	-0.676	0.558	0.438	-0.99	-0.359	-0.186	-0.221	-0.183	-1.13
CCCTACGGGTCAAGGTTATAGCACGGGTGGTACG	5.27	3.4	0.278	2.78	-0.151	4.7	3.55	4.19	1.1	2.75	-0.17	2.06	-0.206	-1.06	2.1	3.35	0.417	4.27	1.19	4.07
CCTATTAGTTGACCACAAGGGCAACCGAAGCTCG	0.713	0.65	0.493	0.591	0.786	0.698	0.53	0.203	0.1	0.256	0.687	0.913	0.619	0.658	1.46	0.841	1	0.762	1.46	1.49
AATACAGAGTCATCGTAGGCCAGAGTACGCACAG	0.102	0.331	-0.311	-0.227	-0.569	-0.149	0.955	0.273	-0.0148	0.175	0.0374	0.268	0.399	0.579	-0.714	-0.113	-0.387	-0.0799	0.026	0.17
CTCGAAAGGTCGTGCTCAAGTGAGTATACCAAAC	5.4	3.95	0.0272	3.51	0.363	4.73	2.57	3.77	0.732	2.35	0.992	1.58	1.46	0.784	1.8	3.15	0.371	3.74	-0.14	3.97
TTACCAAGGTGAAGGTCGTTGGTCCCTCTGTAGA	1.16	1.1	-0.0893	1.2	-0.734	2.45	2.79	4.07	1.8	3.33	2.04	3.34	-0.723	-0.44	0.993	1.03	-0.26	1.49	-0.694	2.17
TGATTGAGGTTATAAGATCAGGGAACGTTGCAAA	1.58	1.48	-0.174	1.21	-0.195	2.46	0.965	1.78	0.689	1.56	0.431	1.59	0.391	0.349	0.564	0.896	-0.0809	1.5	0.232	1.19
